High-throughput results: PubChem, Sanford-Burnham Center for Chemical Genomics
Rows were chosen to be rich in hits. Some 6.3% of all compounds tested hit in one or more screens of this group.
Mdm2-MdmX inh = disrupts the human Mdm2-MdmX interaction; actives 3% (n = 330,000); SaOS-2 split-luciferase Mdm2/MdmX complementation, luminescence; O15151+Q00987; inhibition, % at 8 µM;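 active means inhibition of at least 50% at 8 µM in the primary screen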
Target sequence (O15151 whole entry, looked up): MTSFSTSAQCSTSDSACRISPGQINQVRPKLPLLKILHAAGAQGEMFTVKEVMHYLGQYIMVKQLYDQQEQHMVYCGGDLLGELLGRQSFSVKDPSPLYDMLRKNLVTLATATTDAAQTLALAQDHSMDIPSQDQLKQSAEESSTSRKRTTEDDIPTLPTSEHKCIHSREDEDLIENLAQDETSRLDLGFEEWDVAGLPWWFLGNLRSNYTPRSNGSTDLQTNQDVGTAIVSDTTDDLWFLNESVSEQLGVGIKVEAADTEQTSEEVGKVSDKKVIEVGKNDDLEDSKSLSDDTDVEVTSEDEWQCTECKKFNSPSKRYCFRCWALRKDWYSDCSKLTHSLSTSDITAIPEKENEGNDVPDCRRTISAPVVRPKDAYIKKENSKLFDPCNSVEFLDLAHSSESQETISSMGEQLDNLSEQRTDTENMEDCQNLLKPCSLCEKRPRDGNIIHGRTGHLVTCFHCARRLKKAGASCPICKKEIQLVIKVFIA
Target sequence (Q00987 whole entry, looked up): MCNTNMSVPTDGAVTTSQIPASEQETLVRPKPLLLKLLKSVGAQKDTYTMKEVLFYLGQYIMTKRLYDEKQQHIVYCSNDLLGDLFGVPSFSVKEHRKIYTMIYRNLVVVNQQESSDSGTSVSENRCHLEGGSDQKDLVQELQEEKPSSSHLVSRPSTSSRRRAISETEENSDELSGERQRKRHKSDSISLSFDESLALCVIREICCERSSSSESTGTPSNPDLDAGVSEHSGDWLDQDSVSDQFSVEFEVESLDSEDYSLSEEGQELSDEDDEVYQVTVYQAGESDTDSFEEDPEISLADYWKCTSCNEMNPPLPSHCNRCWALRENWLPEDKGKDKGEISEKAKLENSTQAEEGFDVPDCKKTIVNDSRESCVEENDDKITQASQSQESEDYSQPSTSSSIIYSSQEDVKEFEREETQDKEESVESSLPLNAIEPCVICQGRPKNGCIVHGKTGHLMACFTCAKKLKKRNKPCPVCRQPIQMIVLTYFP
TIM10 inh = growth inhibitors of TIM10 yeast strain; S. cerevisiae TIM10 strain growth, BacTiter-Glo luminescence, 24 h; inhibition, % at 10 µM; actives 1.4% (n = 330,000); AID 463195;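 active means inhibition of 40% or more at the single tested concentration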;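 further: wild-type TIM10 isogenic control strain grown at permissive 25 °C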
tim23-1 inh = tim23-1 yeast growth inhibition. actives 1.3% (n = 330,000). S. cerevisiae tim23-1 growth, BacTiter-Glo luminescence, 24 h. inhibition, % at 20 µM. AID 463212;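 active means growth inhibition of the mutant yeast at or above 50%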;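 further: temperature-sensitive mutant grown at 25 °C; plate controls were DMSO-treated mutant yeast for no effect and medium wells lacking yeast for full effect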
MPTP block = permeability transition pore inhibition; isolated mouse mitochondria, Ca2+ swelling absorbance, 30 min; inhibition, % at 10 µM; actives 1.4% (n = 360,000);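 active means inhibition of 50% or more, scaled per plate between neutral and stimulator controls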;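 further: 0% = DMSO wells given calcium and 100% = 1 mM EGTA wells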
tim10-1 inh = growth inhibitors of tim10-1 mutant yeast; actives 2.2% (n = 330,000); inhibition, % at 20 µM; S. cerevisiae tim10-1 ts strain growth, BacTiter-Glo, 24 h;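 active means inhibition of at least 40%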;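 further: mutant grown at 25 °C; 0% = DMSO wells with yeast and 100% = wells holding no yeast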
Mdm2-MdmX conf = confirmation of human Mdm2/MdmX interaction inhibitors; Mdm2-MdmX binding, luminescent assay; shares compounds with Mdm2-MdmX inh; inhibition, % at 8 µM; AID 489028; actives 55% (n = 10,000); in the data active means inhibition above about 40%
Full FLuc ctr = inhibits full-length luciferase, flagging false Mdm2/MdmX hits; actives 77% (n = 6,200); SaOS-2 full-length luciferase counterscreen, luminescence; inhibition, % at 8 µM; shares compounds with Mdm2-MdmX inh;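 active means mean inhibition at 8 µM reaching about 37%, which flags the compound as non-specific, limit read from the data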;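 further: p53-null SaOS-2 cells with luciferase driven by a doxycycline-inducible promoter; compound on cells about two nights before reading with doxycycline added after day one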
MPTP counter = Rhodamine 123 counter-screen of mitochondrial pore hits; shares compounds with MPTP block; isolated mitochondria, membrane potential, Rhodamine 123 fluorescence; inhibition, % at 10 µM; actives 78% (n = 5,000); AID 624504; in the data active means inhibition above about 22%;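 further: 0% = DMSO vehicle and 100% = positive control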
MPTP swell DR = MPTP inhibition, dose response swelling confirmation | isolated mitochondria swelling, absorbance | actives 58% (n = 780) | IC50, µM | shares compounds with MPTP block | AID 651561; in the data active means IC50 below about 20 µM
MPTP cs DR = counter-screen for mitochondrial permeability transition pore inhibitors, dose response; shares compounds with MPTP block; isolated mitochondria counterscreen, fluorescence read-out; IC50, µM; actives 49% (n = 780); in the data active means IC50 below about 80 µM
The depositor's hits bear a star; i = inactive; . = not tested or not shown.

SMILES | Mdm2-MdmX inh | TIM10 inh | tim23-1 inh | MPTP block | tim10-1 inh | Mdm2-MdmX conf | Full FLuc ctr | MPTP counter | others
COC(=O)c1ccc(NC(=O)Nc2ccc([N+](=O)[O-])cc2)cc1 | 59* | -21 | -14 | 94* | -15 | 43* | 85* | 85*
O=C(NCCN1CCC(n2c(=O)[nH]c3ccccc32)CC1)c1ccc(Cl)c(Cl)c1 | . | . | . | 1 | . | . | . | .
CC(C)CN(Cc1cc(=O)oc2cc(-c3ccccc3)c(O)cc12)CC(C)C | 80* | 23 | 22 | 93* | 15 | -5 | . | 85*
C1CCC(C(CC2CCCCN2)C2CCCCC2)CC1 (configuration not stated) | 100* | 22 | -5 | 82* | 3 | 99* | 24 | -10
O=C(Nc1ccc(S(=O)(=O)N2CCOCC2)cc1)c1cc(-c2cc(Cl)ccc2O)n[nH]1 | 87* | -7 | -7 | 75* | 9 | 79* | 39* | 61*
CCOC(=O)c1c(CNCCN(CC)CC)n(C)c2cc(Br)c(OC)cc12 | 29 | 14 | 6 | 74* | 10 | . | . | -14 | MPTP swell DR=i;MPTP cs DR=>80
COc1ccc2cc1Oc1ccc(cc1)C[C@H]1c3c(cc(OC)c4c3Oc3c(ccc5c3[C@H](C2)N(C)CC5)O4)CCN1C | 100* | -13 | -43 | 90* | -37 | 42* | 11 | -18
CCOC(=O)c1ccc2nc(Nc3nc4ccc(F)cc4s3)sc2c1 | 82* | 8 | 21 | 101* | 11 | 60* | 11 | 7 | MPTP swell DR=5*;MPTP cs DR=<2.5*
Cc1ccc(CN=Cc2[nH]c3ccc(Br)c(Cl)c3c2O)cc1 | 22 | 24 | 33 | 69* | 15 | . | . | -2
O=C1Nc2ccccc2C(=O)N(C2CCCC2)C1C(=O)NC1CC1 (configuration not stated) | . | . | . | 0 | . | . | . | .
COc1cccc(CCOC(=O)c2c(-c3ccsc3)oc3c2C(OC(C)=O)CCC3)c1 (configuration not stated) | . | . | . | 0 | . | . | . | .
CCc1ccc(C(=O)C(C)OC(=O)Cn2[nH]c(=O)c3ccccc3c2=O)cc1 (configuration not stated) | -21 | 18 | 29 | 0 | 13 | . | . | .
O[C@H]1C[C@H](c2ccccc2)N(Cc2cccs2)C[C@@H]1n1cc(C2CC2)nn1 | . | . | . | -2 | . | . | . | .
Oc1ccc(CCNc2ncnc3ccc(Cl)cc23)cc1 | 64* | -4 | -2 | 95* | -2 | 73* | 29 | 97*
CC(OC(=O)/C=C/c1ccco1)C(=O)NC1CCCCC1 (configuration not stated) | . | . | . | 0 | . | . | . | .
COc1ccc(N2C(=O)CC(c3ccc([N+](=O)[O-])cc3)C2=O)cc1 (configuration not stated) | -10 | 11 | 14 | 0 | 24 | . | . | .
N#CC(C#N)=C(Nc1ccc(F)cc1)SCc1cccc(F)c1 | 90* | 10 | 22 | 95* | 10 | 92* | 23 | 85*
Clc1cccc(Cl)c1CON/C=N/c1ncnc2sccc12 | 18 | -20 | -4 | 69* | -5 | . | . | 41*
C[C@H]1CN(c2ccccc2)C(=O)[C@@H]1CC(=O)Nc1ccccc1 | . | . | . | 0 | . | . | . | .
O=C(Nc1cccc(S(=O)(=O)N2CCCCC2)c1)c1ccccc1NS(=O)(=O)c1ccc(F)cc1 | 89* | 12 | 4 | 96* | 14 | 71* | 111* | 81*
Cn1c(=O)n(C)c2cc([N+](=O)[O-])c(N3CCN(S(=O)(=O)c4ccc(C(C)(C)C)cc4)CC3)cc21 | 60* | 25 | 33 | 54* | 34 | 38 | 70* | 71*
O=C(COc1ccc(Br)cc1)N1CCOCC1 | 13 | -4 | 4 | 2 | 18 | . | . | .
CCOC(=O)N1CCN(S(=O)(=O)c2ccc(C(=O)Nc3nc4ccc(F)cc4s3)cc2)CC1 | 55* | 12 | 14 | 62* | 16 | 23 | . | 1 | MPTP swell DR=i;MPTP cs DR=6.3*
CN(C(=O)COc1ccccc1C(=O)NCCOc1ccccc1)c1ccccc1 | 85* | 9 | 13 | 51* | 34 | 96* | 41* | 31*
CC(C)(C)n1nnnc1C(c1cc2ccccc2o1)N1CCN(C(=O)OCc2ccccc2)CC1 (configuration not stated) | . | . | . | 0 | . | . | . | .
SMILES | Mdm2-MdmX inh | TIM10 inh | tim23-1 inh | MPTP block | tim10-1 inh | Mdm2-MdmX conf | Full FLuc ctr | MPTP counter | others
O=C(Nc1cccc(Cl)c1)Nc1nnc(CC2=CCCCC2)s1 | 80* | 22 | 21 | 89* | 20 | 43* | 88* | 44*
COc1cc(C=CC(=O)N2CCN(CC(=O)N3CCCC3)CC2)cc(OC)c1OC | . | . | . | -1 | . | . | . | .
CCCCN(C)C(=O)c1sc(=O)n(Cc2ccc(Cl)c(Cl)c2)c1C | . | . | . | -2 | . | . | . | .
CNC(=O)/C(C#N)=C/c1ccc(OCCOc2ccccc2)cc1 | -10 | -8 | 32 | 0 | -9 | . | . | .
CC(=O)Nc1cccc(-c2ccnc3c2CC(C)(C(=O)NCc2ccncc2)O3)c1 (configuration not stated) | . | . | . | -2 | . | . | . | .
CCOC(=O)NC(=O)/C(C#N)=N\Nc1cccc(Cl)c1 | 59* | 15 | 5 | 93* | 16 | 64* | 58* | 73*
Cc1cc(N2CCN(C)CC2)ccc1NC(=O)c1c2c(nc3ccccc13)CCN(Cc1ccccc1)C2 | 100* | 11 | -8 | 0 | 2 | 100* | 52* | .
Cc1ccc(C)c(NC(=S)NC(NC(=O)/C=C/c2ccccc2)C(Cl)(Cl)Cl)c1 (configuration not stated) | 81* | -14 | 0 | 100* | 9 | 74* | 31 | 65*
CS(=O)(=O)c1ccc2nc(NC(=O)Nc3cccc(Cl)c3)sc2c1 | 92* | -9 | 2 | 89* | -6 | 64* | 77* | 59*
O=C(c1cc2ccccc2o1)N1CCN(Cc2nc3ccccc3s2)CC1 | . | . | . | 0 | . | . | . | .
